These results are taken from PubChem BioAssay.

One experiment deals with Calmodulin-1 (Homo sapiens) (UniProt P0DP23). Nature of the experiment: small molecules binding Ca-loaded calmodulin-1 – biochemical, small-molecule microarray, Cy5-labelled CALM1, plus calcium, artefact control for SMM control-protein annotation, profiling panel (AID 1112).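 Note: score merges spot fluorescence with signal to noise from triplicate slides.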 The following applies: Cy5-CALM1 binding fluorescence, higher = more signal.
As to `COCCCNC(=O)[C@@]1(Sc2ccc(C)cc2)CC(=O)N(C2Cc3ccccc3C2)[C@@H]1c1ccc(CO)cc1I`, the composite z-score was determined as 0.0685.

Consider `C=CC[C@]1(C(=O)N(C)C)N=C(c2ccc(OCCCO)cc2)O[C@H]1c1ccccc1N=[N+]=[N-]`, for which the composite z-score turned out to be 0.116.

On to `CCOC(=O)C1=CC[C@@H](c2ccccc2C(F)(F)F)N(S(=O)(=O)c2ccc(C)cc2)C1`, for which the composite z-score was found to be 1.07.

In the case of `CC(C)C(O)C1C=CC2C(=O)N(C)C(=O)C2N1N(c1ccccc1)c1ccccc1` (stereo not drawn), the composite z-score was found to be 0.368.

Take `CCOC(=O)C1=CC[C@@H](c2ccc([N+](=O)[O-])cc2)N(S(=O)(=O)c2ccc(C)cc2)[C@H]1c1ccccc1`: the composite z-score is 0.423.

For `[N-]=[N+]=NCc1ccccc1C[C@@]1(C(=O)N2CCCCC2)N=C(c2ccc(OCCCO)cc2)O[C@@H]1c1ccccc1N=[N+]=[N-]`, the composite z-score was determined as 0.795.

As for `C=C(/C(=C/C[C@@H](OC(=O)c1ccncc1)c1ccccc1OCCO)c1cc(C(=O)OC)ccc1OC)C(C)C`, the composite z-score is -0.366.

Turning to `COCCOC(=O)N1C(=O)[C@@]2(c3cc(C#CC4(O)CCCCCC4)ccc31)[C@H](C(N)=O)[C@H]1C(=O)O[C@H](c3ccccc3)[C@H](c3ccccc3)N1[C@@H]2c1ccc(O)cc1`, the composite z-score was -0.471.

System in a further experiment: not listed separately
The experiment in a line: probe aWnt5a binding to arrayed compounds – biochemical, biotinylated probe, 635/667 nm fluorescence, primary screen (AID 1113).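 Note: score merges 667 nm fluorescence intensity with signal-to-noise per printed feature.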 Particulars: small-molecule microarray, higher = more signal.
With `COC(=O)[C@@]1(Cc2ccccc2)[C@H]2c3cc(C(=O)N4CCCC4)[nH]c3C[C@H]2CN1C(=O)c1ccccc1`, the composite z-score amounted to 0.0913.

For the compound `O=C(O)[C@H](Cc1ccccc1)n1cc(-c2ccccn2)nn1`, the composite z-score was -0.152.

The compound `O=C1O[C@@H](c2ccccc2)[C@@H](c2ccccc2)N2[C@@H](c3ccccc3OCCO)[C@]3(C(=O)Nc4ccc(C#CCCO)cc43)[C@@H](C(=O)N3CCN(c4ncccn4)CC3)[C@H]12` showed a composite z-score of -0.096.

In turn, `COc1ccc([Si](C)(C)[C@@H]2[C@@H](CCO)O[C@]3(C(=O)N(Cc4cccc(N5C(=O)c6ccccc6Oc6ccccc65)c4)c4ccccc43)[C@H]2C)cc1` had a composite z-score of -0.208.

`CN(C)CCCN1C(=O)[C@@]2(c3ccc([N+](=O)[O-])cc3)CC(=O)N(CC34CC5CC(CC(C5)C3)C4)[C@@H]2c2ccc(CO)cc21` yielded a composite z-score of -0.152.

Compound `C[C@]12C(=O)N(CCCCCCO)[C@@H]3C(=O)N(c4ccc(Cl)cc4)CC=CC31O[C@@H]1/C=C\CCCOC(=O)C12` (stereo partly drawn) returned a composite z-score of 0.0297.

In the case of `CC1CC/C=C\[C@H]2OC34C=CCN(c5ccc6ccccc6c5)C(=O)[C@H]3N(C(CO)C(C)C)C(=O)[C@@H]4C2C(=O)O1` (stereo partly drawn), the composite z-score is -0.169.

Take `O=C1O[C@@H](c2ccccc2)[C@@H](c2ccccc2)N2[C@@H](c3ccc(O)cc3)[C@]3(C(=O)Nc4ccc(C#CC5=CCCCC5)cc43)[C@@H](C(=O)N3CCN(c4ncccn4)CC3)[C@H]12`: the composite z-score was -0.0459.

With `C[C@H]1ON(c2ccc(C(=O)OC(C)(C)C)cc2)[C@@H](c2ccc(O)cc2)[C@@H]1C(=O)N1C(=O)OC[C@@H]1c1ccccc1`, the composite z-score was -0.0977.

The compound `CCOC(=O)C[C@H]1[C@H](OC(=O)Cc2ccc3c(c2)OCO3)[C@@H](NC(=O)C2CCCCC2)c2cc(OCCCO)ccc2N1C(=O)c1ccc2ccccc2n1` registered a composite z-score of -0.1.

On to `CN1C(=O)C2C=CC(C(O)c3c(F)cccc3Cl)N(Nc3ccccc3)C2C1=O` (stereo not drawn), for which the composite z-score is -0.0276.

On to `COCCCNC(=O)[C@]1(Cc2ccccc2CN=[N+]=[N-])N=C(c2ccc(OCCCO)cc2)O[C@@H]1c1ccccc1`, for which the composite z-score was 0.0519.

`[N-]=[N+]=NCc1ccccc1C[C@@]1(C(N)=O)N=C(c2ccc(OCCCO)cc2)O[C@@H]1c1ccccc1CN=[N+]=[N-]` came in with a composite z-score of -0.0236.

Take `COC(=O)[C@@]1(Cc2ccc(OC)cc2)[C@H]2c3cc(C(=O)N4CCCC4)n(CCc4cc5ccccc5[nH]4)c3C[C@H]2CN1C(=O)c1ccccc1`: the composite z-score turned out to be 0.239.

`COCCOC(=O)N1C(=O)[C@@]2(c3cc(C#Cc4ccc(OC)cc4)ccc31)[C@H](C(=O)NC[C@H](O)c1ccccc1)[C@H]1C(=O)O[C@H](c3ccccc3)[C@H](c3ccccc3)N1[C@@H]2c1ccc(O)cc1` gave a composite z-score of -0.0816.

On to `C=CC[C@@]12N=C(c3ccc(OCCCO)cc3)O[C@@H]1c1ccccc1N(CCS(=O)(=O)c1ccccc1)C2=O`, for which the composite z-score was -0.0303.

Compound `C=CCN1C(=O)[C@]2(CC=C)N=C(c3ccc(OCCCO)cc3)O[C@@H]2c2ccccc21` displayed a composite z-score of 0.123.

`Cc1ccc(S[C@]2(C(=O)NCC(C)C)CC(=O)N(Cc3ccccc3Cl)[C@@H]2c2ccc(CO)cc2I)cc1` registered a composite z-score of 0.31.

Consider `COc1ccccc1CN1C(=O)c2ccccc2[C@](Cc2ccccc2I)(C(=O)NC(C)C)[C@@H]1c1ccc(CO)cc1`, for which the composite z-score is -0.0455.

Compound `CCOc1cc(C(O)C2C=CC3C(=O)N(C4CCCCC4)C(=O)C3N2Nc2ccc(OC)cc2)ccc1O` (stereo not drawn) had a composite z-score of 0.0182.

Take `COCCOC(=O)N1C(=O)[C@@]2(c3cc(C#Cc4ccc(OC)cc4)ccc31)[C@H](C(=O)N1CCCCCCC1)[C@H]1C(=O)O[C@H](c3ccccc3)[C@H](c3ccccc3)N1[C@@H]2c1ccc(O)cc1`: the composite z-score is -0.0239.

Regarding `C=C(C(=O)CC[C@H](OC(=O)c1cccnc1)c1ccc(CO)o1)C(C)C`, the composite z-score was 0.0973.

`COC(=O)[C@H](Cc1ccccc1)N1CC(/C=C/C2CC2)=C[C@@H]1[C@@H](O)Cc1ccccc1` yielded a composite z-score of 0.0079.

In turn, `COC(=O)[C@@]1(Cc2ccc(OC)cc2)[C@H]2c3cc(C(=O)N(C)C)n(Cc4nc5ccccc5[nH]4)c3C[C@H]2CN1C(=O)c1ccccc1` yielded a composite z-score of 0.343.

`CN(C)C(=O)[C@]1(CCC(=O)OC(C)(C)C)N=C(c2ccc(OCCCO)cc2)O[C@@H]1c1ccccc1`: the composite z-score came out at 0.14.

The compound `COCCOC(=O)N1C(=O)[C@@]2(c3cc(C#CC4(O)CCCCCC4)ccc31)[C@H](C(N)=O)[C@H]1C(=O)O[C@H](c3ccccc3)[C@H](c3ccccc3)N1[C@@H]2c1ccccc1OCCO` showed a composite z-score of -0.0758.

`Cc1ccc(S[C@]2(C(=O)NCC(F)(F)F)CC(=O)N(Cc3ccccc3)[C@@H]2c2ccc(CO)cc2)cc1` displayed a composite z-score of -0.169.

On to `COCCCNC(=O)[C@@]1(Sc2ccc(C)cc2)CC(=O)N(C2Cc3ccccc3C2)[C@@H]1c1ccc(CO)cc1I`, for which the composite z-score was -0.154.

`C=CC[C@]1(C(=O)N(C)C)N=C(c2ccc(OCCCO)cc2)O[C@H]1c1ccccc1N=[N+]=[N-]`: the composite z-score came out at 0.0559.

On to `CCOC(=O)C1=CC[C@@H](c2ccccc2C(F)(F)F)N(S(=O)(=O)c2ccc(C)cc2)C1`, for which the composite z-score amounted to 0.274.

On to `CC(C)C(O)C1C=CC2C(=O)N(C)C(=O)C2N1N(c1ccccc1)c1ccccc1` (stereo not drawn), for which the composite z-score is -0.0165.

On to `CCOC(=O)C1=CC[C@@H](c2ccc([N+](=O)[O-])cc2)N(S(=O)(=O)c2ccc(C)cc2)[C@H]1c1ccccc1`, for which the composite z-score is 0.0324.

Turning to `[N-]=[N+]=NCc1ccccc1C[C@@]1(C(=O)N2CCCCC2)N=C(c2ccc(OCCCO)cc2)O[C@@H]1c1ccccc1N=[N+]=[N-]`, the composite z-score is -0.392.

Compound `C=C(/C(=C/C[C@@H](OC(=O)c1ccncc1)c1ccccc1OCCO)c1cc(C(=O)OC)ccc1OC)C(C)C` had a composite z-score of -0.012.

`COCCOC(=O)N1C(=O)[C@@]2(c3cc(C#CC4(O)CCCCCC4)ccc31)[C@H](C(N)=O)[C@H]1C(=O)O[C@H](c3ccccc3)[C@H](c3ccccc3)N1[C@@H]2c1ccc(O)cc1` registered a composite z-score of -0.0203.
